In one test the target is SKI. Briefly: pooled miR-30 sensor sort-seq; sequence = guide strand. The note with it: shRNA.
For the sequence TTCTTCTCGTTCTCGGCGCGGA, the sensor-assay potency score (higher = more potent) is -0.778.
The same measure, in the same setting: the figure for TTACACTTGCCGAAGCACTCGT is 0.441; for TCTCACTCGCTGACACTGCGGG it is -0.587.
The same measure, in the same setting: the figure for TCACTCGCTGACACTGCGGGGG is -0.224.
On the same count and under the same terms, the figure for TACGGTCTCGCAGCGCTCGGTG is -1.18; for TTTGGCTTCCTTGGTGTCCAGG it is -1.03; for TTTCTCCTTCACGTCGTCCAGG it is -1.07.
As for TAGGAGTAGAAGCTGTCTCGGA, the sensor-assay potency score (higher = more potent) came out at 0.278.
On the same count and under the same terms, the figure for TGGAGCTCGTCGCACACCGCGT is -1.77; for TAGATGTGGAGCTCGTCGCACA it is -1.04; for TACACTTGCCGAAGCACTCGTG it is -0.466.
TTGGTGATGAGCCCGCACGAGG gave a sensor-assay potency score (higher = more potent) of -1.78.

Another test addresses SLAIN1. Described as above. Conditions: shRNA.
The sequence TATATTAAAACACAAAAGGGAA displayed a sensor-assay potency score (higher = more potent) of -0.738.
Sequence TTGAGTCAAAACTCTGACTATT had a sensor-assay potency score (higher = more potent) of -1.16.
As to TATGTCTTGATACAGATGCTGA, the sensor-assay potency score (higher = more potent) is -0.777.
On the same count and under the same terms, the figure for TTGCCTGAGACTTTCTTCTTGC is 0.429; for TTCTTCGGAGCTTATCTCCATT it is -0.767.
On the same count and under the same terms, the figure for TTCTTCTTGCAGACGAGCCATG is -1.37; for TTCTTGAAATTCCATTTCCAGC it is -1.69; for TGAAGTAGAAGCATAATCTTGC it is 0.776.
On the same count and under the same terms, the figure for TTTATTGCCAACGAAGGTCTTG is 0.0936; for TTGAGGTGAATAATACTGTTGC it is -0.0982; for TACATGTCCCTTTTTTTCCTGA it is -0.235.
Turning to TATTTGAAGGAAAATACTGGGA, the sensor-assay potency score (higher = more potent) was determined as 0.189.

The target in a further test is SLC10A3. The description is as above. The note with it: shRNA.
TCTCCAATGCTCAAGTAGCGGC came in with a sensor-assay potency score (higher = more potent) of -0.783.
In the case of TTGGGTTTTCCGAGAAGTGGGC, the sensor-assay potency score (higher = more potent) turned out to be 0.0759.
On the same count and under the same terms, the figure for TTAAGGGACCTGTGCCACCACC is -1.35; for TAGAGGATTGGGTTTTCCGAGA it is -0.917.
The same measure, in the same setting: the figure for TAGTGCATGAGAACTTTGGTGG is 0.0901; for TTTTCTGAGTGCATAGTGCATG it is -0.554.
On the same count and under the same terms, the figure for TTGATGCAGAAGTCTCTCCGCT is -0.433; for TCAAACTCCATCACAGAGCCAT it is -0.169; for TCTTCAGCAGGTGAGACCTTGA it is -0.622.
TCTTGATGGTCAGCACCTCTGT returned a sensor-assay potency score (higher = more potent) of -1.25.
The same measure, in the same setting: the figure for AAAGATAAGAGGCAGGAGCAGG is -0.888.
Take TTCAGCAGGTGAGACCTTGATG: the sensor-assay potency score (higher = more potent) was -1.03.

For a further test, the target named is SLC10A7. Described as above. The note with it: shRNA.
In the case of ATCATGAGGAGTACACTGCTGC, the sensor-assay potency score (higher = more potent) was -0.556.
The same measure, in the same setting: the figure for TATTGTTGCAACAGCAATGTAG is 0.00955.
The sequence TAAAAGCATAAAACTCAGCTGG came in with a sensor-assay potency score (higher = more potent) of -0.225.
On the same count and under the same terms, the figure for TATCTTCGGACAATCTGTCCAA is -0.198.
Note: reference of the scale not given here.
